The source of these data is PubChem BioAssay (EPA / NIEHS).

Experiment [1] in a line: ATG_CRE_CIS: Attagene CIS-FACTORIAL HepG2 Assay for human cAMP Responsive Element (CRE) binding protein 3 (AID 2282926). The settings on record: HepG2 CRE cis-reporter, Attagene multiplexed mRNA; actives raise or lower the signal. In outline:
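Liver-derived HepG2, transfected with a CRE-containing reporter panel, exposed 24 h; transcript levels sized and quantified by capillary electrophoresis of labelled amplicons; signal changes either way referenced to vehicle.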

Experiment [2] has as its target CCAAT/enhancer-binding protein beta (Homo sapiens) (UniProt P17676). In words: ATG_C_EBP_CIS: Attagene CIS-FACTORIAL HepG2 Assay for human CCAAT/Enhancer Binding Protein (C/EBP) beta (AID 2282927). The settings on record: HepG2 Attagene cis-factorial transcription factor reporter; actives raise or lower the signal. In outline: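 Changes in reporter mRNA, rather than exogenous chimeric receptor activity, reflect native C/EBP signalling in transfected HepG2 cells dosed for 24 h; transcripts are detected by RT-PCR and capillary electrophoresis.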

Experiment [3] can be described thus: ATG_CMV_CIS: Attagene CIS-FACTORIAL HepG2 Assay for human CMV (Internal Marker) (AID 2282928).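 Further: endpoint acts as a background internal control marker rather than a target.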 To be noted: HepG2 CMV promoter reporter, transcription factor profiling; actives raise or lower the signal. In outline:
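24 h chemical treatment, HepG2 with transient multi-reporter transfection; RNA → oligo(dT) RT → PCR → 6-FAM extension → HpaI digest → CE fluorescence. Bidirectional fit, DMSO negative control.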

Experiment [4] in a line: ATG_DR4_LXR_CIS: Attagene CIS-FACTORIAL HepG2 Assay for human Liver X Receptor (LXR), DR4 submotif (AID 2282929). To be noted: HepG2 Attagene DR4 cis-reporter, mRNA transcription; actives raise or lower the signal. In outline: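 Fluorescence intensity of labelled reporter cDNA fragments, separated by capillary electrophoresis, gives the signal. HepG2 cells bearing cis-regulated reporter constructs were treated 24 h; activity fitted bidirectionally relative to DMSO negative control.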

In experiment [5] the target is Aryl hydrocarbon receptor (Homo sapiens) (UniProt P35869). In words: ATG_Ahr_CIS: Attagene CIS-FACTORIAL HepG2 Assay for human Aryl Hydrocarbon Receptor (Ahr) (AID 2282930). The settings on record: HepG2 AhR cis-factorial reporter transcription; actives raise or lower the signal. In outline:
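HepG2, transient MRTU (cis) transfection, 24 h exposure. RNA → cDNA → PCR → 6-FAM primer extension → HpaI 2 h 37 C → CE. Fit: bidirectional, DMSO baseline.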

Experiment [6] is described as follows: ATG_AP_1_CIS: Attagene CIS-FACTORIAL HepG2 Assay for human Activator Protein 1 (AP-1) (AID 2282931). The settings on record: HepG2 Attagene cis-factorial AP-1 reporter mRNA; actives raise or lower the signal. Put shortly:
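Multiplexed HepG2 reporter assay, 24 h dosing. mRNA induction detected by RT-PCR plus capillary electrophoresis. Activity fitted in both directions against DMSO.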

Experiment [7] is described as follows: ATG_AP_2_CIS: Attagene CIS-FACTORIAL HepG2 Assay for human Activator Protein 2 (AP-2) (AID 2282932). The settings on record: HepG2 AP-2 cis-reporter, Attagene transcription factor profiling; actives raise or lower the signal. In outline:
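Transiently transfected HepG2 cells are exposed to chemical for 24 h. Reporter transcripts are then measured as fluorescence following RT-PCR and capillary separation, and gain- or loss-of-signal is fitted relative to DMSO.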

The nature of experiment [8]: ATG_BRE_CIS: Attagene CIS-FACTORIAL HepG2 Assay for human Bone Morphogenetic Protein (BMP) Response Element (BRE) (AID 2282933). The settings on record: HepG2 BMP response element reporter, Attagene transcription factor profiling; actives raise or lower the signal. In outline:
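Gain- or loss-of-signal was derived by bidirectional fitting against DMSO controls. The signal came from reporter mRNA, measured by RT-PCR and capillary electrophoresis, in HepG2 cells transiently carrying multiple reporter units and dosed for 24 h.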

The target in experiment [9] is Transcription factor E2F1 (Homo sapiens) (UniProt Q01094). In words: ATG_E2F_CIS: Attagene CIS-FACTORIAL HepG2 Assay for human E2F Transcription Factor 1 (AID 2282935). To be noted: HepG2 Attagene cis-reporter, E2F reporter RNA transcripts; actives raise or lower the signal. Put shortly:
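Fluorescent RT-PCR products, digested with HpaI for 2 h at 37 C, are separated by capillary electrophoresis. Source RNA comes from transfected HepG2 cultures treated for 24 h.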

Experiment [10] in a line: ATG_M_61_CIS: Attagene CIS-FACTORIAL HepG2 Assay for M61 Transcription Factor (Internal Marker) (AID 2282937). The settings on record: HepG2 Attagene CIS-FACTORIAL M61 internal marker reporter; actives raise or lower the signal. Put shortly: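 Endogenous transcription factor activity in HepG2 is read through transiently transfected cis-element reporter units. After 24 h dosing, RNA undergoes reverse transcription, PCR and primer extension with 6-FAM before capillary electrophoresis; DMSO-referenced bidirectional fit.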

Experiment [11] in a line: ATG_M_19_CIS: Attagene CIS-FACTORIAL HepG2 Assay for M19 Transcription Factor (Internal Marker) (AID 2282939). The settings on record: HepG2 Attagene CIS-FACTORIAL M19 internal marker reporter; actives raise or lower the signal. In outline:
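Following a 24 h exposure, RNA from transfected HepG2 cells was reverse-transcribed, PCR-amplified with reporter-specific primers, end-labelled with 6-FAM and HpaI-digested before capillary separation. Values represent gain or loss versus DMSO.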

Experiment [12] in a line: ATG_Ets_CIS: Attagene CIS-FACTORIAL HepG2 Assay for human Erythroblast Transformation Specific (ETS) (AID 2282941). The settings on record: HepG2 ETS cis-reporter transcription, actives raise or lower the signal. In outline:
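Cis-regulated reporter mRNA induction in HepG2 (transient transfection), 24 h exposure, RT-PCR plus capillary electrophoresis detection; DMSO serves as negative control and baseline.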

Experiment [13] deals with Hepatocyte nuclear factor 3-beta (Homo sapiens) (UniProt Q9Y261). In words: ATG_FoxA2_CIS: Attagene CIS-FACTORIAL HepG2 Assay for human Forkhead box A2 (FOXA2) (AID 2282942). To be noted: HepG2 cis-reporter transcription factor activity, 24 h; actives raise or lower the signal. Put shortly: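 Reporter transcript induction is measured by fluorescence after capillary electrophoresis of RT-PCR products from HepG2 cells exposed 24 h. Cis-regulated reporter units report endogenous factor activity; curves fitted both directions against DMSO.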
Hepatocyte nuclear factor 3-beta (Homo sapiens), sequence (Q9Y261 whole entry, looked up): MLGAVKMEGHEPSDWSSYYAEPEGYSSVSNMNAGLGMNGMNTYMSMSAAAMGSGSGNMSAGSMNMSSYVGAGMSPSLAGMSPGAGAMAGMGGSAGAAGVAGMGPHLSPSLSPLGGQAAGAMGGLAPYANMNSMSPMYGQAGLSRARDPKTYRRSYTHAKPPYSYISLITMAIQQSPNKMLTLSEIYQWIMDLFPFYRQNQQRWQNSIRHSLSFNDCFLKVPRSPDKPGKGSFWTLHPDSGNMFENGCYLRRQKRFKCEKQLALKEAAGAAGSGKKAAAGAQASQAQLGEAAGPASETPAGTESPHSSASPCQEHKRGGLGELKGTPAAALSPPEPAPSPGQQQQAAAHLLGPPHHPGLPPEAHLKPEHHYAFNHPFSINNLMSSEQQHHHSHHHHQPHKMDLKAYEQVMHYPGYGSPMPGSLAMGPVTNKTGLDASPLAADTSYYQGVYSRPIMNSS

Experiment [14] in a line: ATG_FoxO_CIS: Attagene CIS-FACTORIAL HepG2 Assay for human Forkhead box O (FoxO) (AID 2282943). The settings on record: HepG2 Attagene cis-reporter, FoxO element, mRNA; actives raise or lower the signal. In outline:
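Human hepatoma HepG2 cells carry transiently introduced reporter transcription units controlled by cis promoter elements. Chemical treatment lasted 24 h, and mRNA signal was compared with DMSO.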

Experiment [15] is described as follows: ATG_GATA_CIS: Attagene CIS-FACTORIAL HepG2 Assay for human GATA Binding Protein (AID 2282944). The settings on record: HepG2 GATA cis-element reporter, Attagene multiplex mRNA; actives raise or lower the signal. Put shortly: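 DMSO serves as negative control and baseline for bidirectional fitting of reporter mRNA changes. HepG2 cells bearing transiently transfected cis-promoter reporters were exposed 24 h; transcripts detected via RT-PCR and capillary electrophoresis.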

The nature of experiment [16]: ATG_GLI_CIS: Attagene CIS-FACTORIAL HepG2 Assay for human Zinc Finger Protein GLI1 (AID 2282945). The settings on record: HepG2, Attagene cis-factorial reporter mRNA, GLI element; actives raise or lower the signal. Put shortly:
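Bidirectional curve fits relative to DMSO, using reporter mRNA levels from RT-PCR plus capillary electrophoresis. Cells were HepG2 transiently carrying cis-regulated reporter constructs, harvested 24 h after dosing.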

Experiment [17] has as its target Bile acid receptor (Homo sapiens) (UniProt Q96RI1). In words: ATG_IR1_CIS: Attagene CIS-FACTORIAL HepG2 Assay for human Nuclear Receptor Subfamily 1 Group H Member 4 (NR1H4), IR1 submotif (AID 2282946). The settings on record: IR1 reporter transcription, actives raise or lower the signal. Put shortly:
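HepG2 cells transiently transfected with multiplexed cis-element reporter units read endogenous transcription factor activity. After 24 h compound exposure, reporter mRNA was quantified by RT-PCR, fluorescent labelling, HpaI digestion and capillary electrophoresis; bidirectional fitting versus DMSO baseline.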

A short description of experiment [18]: ATG_E_Box_CIS: Attagene CIS-FACTORIAL HepG2 Assay for human Enhancer Box (E-box) (AID 2282936). To be noted: HepG2 E-box cis-reporter transcription, actives raise or lower the signal. In outline:
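Fluorescent reporter fragments separated by capillary electrophoresis gave the signal; mRNA came from HepG2 cells transfected with cis-element reporters and treated 24 h. Curves fitted bidirectionally relative to DMSO controls.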

A short description of experiment [19]: ATG_EGR_CIS: Attagene CIS-FACTORIAL HepG2 Assay for human Early Growth Response 1 (EGR1) (AID 2282938). To be noted: HepG2 Attagene CIS-FACTORIAL EGR reporter mRNA; actives raise or lower the signal. In outline: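 Activity is taken as induction or loss of reporter mRNA versus DMSO, fitted bidirectionally. Transcripts from cis-regulated reporter units in transiently transfected HepG2 were measured after 24 h by RT-PCR with capillary electrophoresis.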

Experiment [20] has as its target Retinoic acid receptor alpha (Homo sapiens) (UniProt P10276). In words: ATG_DR5_RAR_CIS: Attagene CIS-FACTORIAL HepG2 Assay for human Retinoic Acid Receptor Alpha (RARE), DR5 submotif (AID 2282934). The settings on record: HepG2 Attagene cis-factorial RARE DR5 reporter, mRNA; actives raise or lower the signal. Put shortly: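 HepG2, transient cis-reporter transfection, 24 h exposure. mRNA readout: RT-PCR, FAM label, HpaI cut, capillary electrophoresis. DMSO baseline, gain/loss fitting.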

Active and inactive are the calls of the source. How the source made its calls: active means hit-call score of the fitted dose curve at least 0.9, where 1 is the maximum; inactive means score below 0.9.

The AC50 is the concentration at which the activity in the assay is half-maximal.

Bile acid receptor (Homo sapiens), sequence (Q96RI1 whole entry, looked up): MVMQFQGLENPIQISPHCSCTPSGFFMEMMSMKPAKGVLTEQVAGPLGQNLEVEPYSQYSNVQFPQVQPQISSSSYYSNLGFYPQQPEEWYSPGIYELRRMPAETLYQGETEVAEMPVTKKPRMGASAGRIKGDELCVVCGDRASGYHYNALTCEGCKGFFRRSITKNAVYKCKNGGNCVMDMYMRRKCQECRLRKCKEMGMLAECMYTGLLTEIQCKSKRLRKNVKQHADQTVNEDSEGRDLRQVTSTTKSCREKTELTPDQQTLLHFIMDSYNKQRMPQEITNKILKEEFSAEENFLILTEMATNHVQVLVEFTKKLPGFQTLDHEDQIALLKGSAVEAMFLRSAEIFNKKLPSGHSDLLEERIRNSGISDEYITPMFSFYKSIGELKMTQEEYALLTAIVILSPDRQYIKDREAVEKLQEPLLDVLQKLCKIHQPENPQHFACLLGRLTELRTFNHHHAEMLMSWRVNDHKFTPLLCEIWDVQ
Aryl hydrocarbon receptor (Homo sapiens), sequence (P35869 whole entry, looked up): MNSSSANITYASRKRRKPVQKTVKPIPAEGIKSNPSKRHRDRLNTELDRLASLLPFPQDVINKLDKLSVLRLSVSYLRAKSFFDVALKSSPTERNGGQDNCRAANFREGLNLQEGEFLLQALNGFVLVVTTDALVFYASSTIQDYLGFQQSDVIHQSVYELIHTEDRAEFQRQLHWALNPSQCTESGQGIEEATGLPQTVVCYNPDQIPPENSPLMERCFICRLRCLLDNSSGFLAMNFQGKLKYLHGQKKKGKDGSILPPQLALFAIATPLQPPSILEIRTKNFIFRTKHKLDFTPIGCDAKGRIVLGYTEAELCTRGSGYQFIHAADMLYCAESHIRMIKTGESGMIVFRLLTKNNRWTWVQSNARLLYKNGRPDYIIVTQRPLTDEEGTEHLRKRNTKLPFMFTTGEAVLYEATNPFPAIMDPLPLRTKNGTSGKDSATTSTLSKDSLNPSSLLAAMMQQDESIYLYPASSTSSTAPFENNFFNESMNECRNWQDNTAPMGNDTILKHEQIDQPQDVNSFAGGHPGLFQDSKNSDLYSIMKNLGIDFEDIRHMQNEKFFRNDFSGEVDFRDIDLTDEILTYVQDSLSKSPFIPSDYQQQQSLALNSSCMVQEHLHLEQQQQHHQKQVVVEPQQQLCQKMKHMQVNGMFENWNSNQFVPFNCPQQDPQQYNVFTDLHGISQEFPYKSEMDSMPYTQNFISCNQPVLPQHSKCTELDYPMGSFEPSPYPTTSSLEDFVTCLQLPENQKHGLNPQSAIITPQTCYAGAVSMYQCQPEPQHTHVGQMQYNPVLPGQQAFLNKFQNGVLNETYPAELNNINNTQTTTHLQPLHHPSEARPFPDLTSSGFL
CCAAT/enhancer-binding protein beta (Homo sapiens), sequence (P17676 whole entry, looked up): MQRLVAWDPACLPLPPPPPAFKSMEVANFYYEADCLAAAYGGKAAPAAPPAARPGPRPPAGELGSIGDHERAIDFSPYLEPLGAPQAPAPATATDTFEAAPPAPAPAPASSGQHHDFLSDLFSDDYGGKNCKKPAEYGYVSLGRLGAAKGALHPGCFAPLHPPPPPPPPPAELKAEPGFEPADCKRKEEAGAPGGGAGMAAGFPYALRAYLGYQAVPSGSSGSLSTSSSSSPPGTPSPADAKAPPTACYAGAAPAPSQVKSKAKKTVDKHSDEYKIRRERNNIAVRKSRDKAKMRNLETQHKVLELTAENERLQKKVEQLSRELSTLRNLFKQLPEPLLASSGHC
Transcription factor E2F1 (Homo sapiens), sequence (Q01094 whole entry, looked up): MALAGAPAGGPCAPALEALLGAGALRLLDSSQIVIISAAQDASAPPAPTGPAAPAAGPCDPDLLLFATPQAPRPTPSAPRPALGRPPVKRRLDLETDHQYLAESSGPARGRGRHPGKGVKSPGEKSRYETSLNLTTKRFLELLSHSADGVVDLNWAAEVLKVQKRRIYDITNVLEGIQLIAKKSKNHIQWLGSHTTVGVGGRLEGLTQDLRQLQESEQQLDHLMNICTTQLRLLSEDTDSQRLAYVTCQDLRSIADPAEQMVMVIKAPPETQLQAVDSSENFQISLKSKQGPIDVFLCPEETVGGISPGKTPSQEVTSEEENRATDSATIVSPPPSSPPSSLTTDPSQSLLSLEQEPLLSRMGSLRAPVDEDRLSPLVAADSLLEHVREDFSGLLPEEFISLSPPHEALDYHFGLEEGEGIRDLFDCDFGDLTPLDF
Retinoic acid receptor alpha (Homo sapiens), sequence (P10276 whole entry, looked up): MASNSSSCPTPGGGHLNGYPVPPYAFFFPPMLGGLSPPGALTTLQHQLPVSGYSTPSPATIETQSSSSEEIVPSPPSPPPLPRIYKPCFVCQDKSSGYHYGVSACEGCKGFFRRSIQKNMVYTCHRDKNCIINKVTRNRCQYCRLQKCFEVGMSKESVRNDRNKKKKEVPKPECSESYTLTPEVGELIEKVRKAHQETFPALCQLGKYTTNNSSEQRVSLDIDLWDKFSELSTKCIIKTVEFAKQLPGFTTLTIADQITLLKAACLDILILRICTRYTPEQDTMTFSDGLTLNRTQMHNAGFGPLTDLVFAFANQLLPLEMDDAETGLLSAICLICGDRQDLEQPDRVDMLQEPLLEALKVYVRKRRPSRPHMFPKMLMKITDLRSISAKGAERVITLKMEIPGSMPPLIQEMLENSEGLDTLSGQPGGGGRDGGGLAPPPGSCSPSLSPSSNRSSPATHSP

For the molecule `CN(C)CCOc1ccc(/C(=C(/CCCl)c2ccccc2)c2ccccc2)cc1`, the call in experiment [1], in [2], in experiment [3], in experiment [5], in experiment [6] and in [7] was inactive. The molecule was called inactive in [8], in [9], in experiment [10], in [11], in [12] and in [13]. Also, the molecule was classed as inactive in experiment [14], in experiment [15], in experiment [16] and in experiment [17]. In addition, the AC50 in experiment [4] was 1.99 µM (active).

On to `C=C(C)C(=O)OCC(CC)(COC(=O)C(=C)C)COC(=O)C(=C)C`, for which the outcome in experiment [1], in experiment [2], in experiment [3], in [4], in experiment [5] and in experiment [6] was inactive. Further, the result in experiment [7], in experiment [8], in experiment [9], in [18], in experiment [10] and in experiment [19] was inactive. For the same molecule, the molecule was called inactive in experiment [12], in [13], in experiment [14], in experiment [15], in experiment [16] and in experiment [17].

For `CC(=O)c1c(C)c([N+](=O)[O-])c(C(C)(C)C)c([N+](=O)[O-])c1C`, the outcome in experiment [1], in [2], in experiment [3], in experiment [4], in experiment [5] and in experiment [6] was inactive. Moreover, the call in [7], in [8], in experiment [9], in experiment [18], in experiment [19] and in experiment [11] was inactive. The result in experiment [12], in experiment [13], in [14], in experiment [15], in experiment [16] and in experiment [17] was inactive.

With `CCOCCOCCOCC`, the outcome in experiment [1], in experiment [2], in [3], in experiment [4], in experiment [5] and in experiment [6] was inactive. Also, the call in experiment [7], in experiment [8], in experiment [20], in experiment [10], in experiment [19] and in experiment [11] was inactive. Moreover, the outcome in [13], in experiment [14], in experiment [15] and in experiment [16] was inactive.
